Screening results from PubChem BioAssay.
TIM10 inh: inhibits growth of TIM10 yeast strain. S. cerevisiae TIM10 strain growth, BacTiter-Glo luminescence, 24 h. inhibition, % at 10 µM. 1.4% of 330,000 active;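 active means inhibition of 40% or more at the single tested concentration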;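 further: wild-type TIM10 isogenic control strain grown at permissive 25 °C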
tim23-1 inh: growth inhibitors of tim23-1 mutant yeast. S. cerevisiae tim23-1 growth, BacTiter-Glo luminescence, 24 h. inhibition, % at 20 µM. 1.3% of 330,000 active. AID 463212;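 active means growth inhibition of the mutant yeast at or above 50%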;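 further: temperature-sensitive mutant grown at 25 °C; plate controls were DMSO-treated mutant yeast for no effect and medium wells lacking yeast for full effect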
tim10-1 inh: tim10-1 yeast growth inhibition. AID 463190. S. cerevisiae tim10-1 ts strain growth, BacTiter-Glo, 24 h. inhibition, % at 20 µM. 2.2% of 330,000 active;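 active means inhibition of at least 40%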;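 further: mutant grown at 25 °C; 0% = DMSO wells with yeast and 100% = wells holding no yeast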
PfHsp90 set2: growth inhibition of yeast expressing Plasmodium Hsp90 | AID 504621 | S. cerevisiae expressing PfHsp90, BacTiter-Glo ATP, 48 h; yeast lacking PDR1 and PDR3 efflux regulators | inhibition, % at 9.4 µM | 0.32% of 310,000 active;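 active means every replicate shows inhibition above about 80%, whatever the replicate mean, limit read from the data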;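 further: 0% = DMSO neutral controls and 100% = 20 µM radicicol positive controls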
V-ATPase pH: alters yeast V-ATPase proton transport; S. cerevisiae, pHLuorin cytosolic pH fluorescence; AID 504577; response, % at 10 µM; 0.37% of 350,000 active; in the data active means response mostly above about 7.3%, no sharp cut-off; inactive means mostly below about 5.4%; further: actives read high
tim10 confirm: TIM10 yeast growth inhibition, confirmed | shares compounds with TIM10 inh | S. cerevisiae tim10 strain growth, BacTiter-Glo luminescence, 24 h | inhibition, % at 10 µM | 63% of 4,600 active;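 active means inhibition of yeast growth at or above a set limit in either of two replicates at 10 µM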;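 further: this counterscreen used the strain with wild-type TIM10; 0% = yeast with DMSO and 100% = medium wells lacking yeast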
* marks the source's active call; other numbers are inactive results; . = no result shown. Rows were chosen to be rich in hits. Some 3.7% of all compounds tested hit in one or more screens of this group.

SMILES	TIM10 inh	tim23-1 inh	tim10-1 inh	PfHsp90 set2	V-ATPase pH	tim10 confirm
CC(C)CC(=O)NC(=S)Nc1nc(-c2cccc3ccccc23)cs1	47*	15	36	-4	1	-19
CCN(CC)S(=O)(=O)c1ccc(N=Nc2cc(C)cc(Br)c2O)cc1	22	29	24	0	2	.
CC(=O)Cc1nsc(NC(=O)c2ccc(-c3cccc(Cl)c3)o2)n1	-14	33	17	-28	-1	.
COc1cc(/C=N/NC(=S)NC2CC3C=CC2C3)cc(OC)c1OC (stereo not given)	49*	41	11	-16	2	31*
O=[N+]([O-])c1ccc(O)c(C2=NNC(c3ccccc3F)C2)c1 (stereo not given)	50*	43	36	-56	2	57*
CCN(c1ccccc1)S(=O)(=O)c1ccc(Cl)c(NC(=O)COC(=O)c2cc(O)c3ccccc3c2O)c1	45*	35	28	.	.	32*
O=C(c1cnccn1)N1CCc2c([nH]c3ccccc23)C1c1cccc(Cl)c1 (stereo not given)	41*	30	23	-12	3	24
CCc1cc(-c2[nH]ncc2-c2ccc3c(c2)OCO3)c(O)cc1O	16	12	-7	-12	-2	.
C=CCn1c(SCc2ccc3nonc3c2)nnc1-c1cccs1	48*	26	38	-1	-3	26*
CC(C)(C)NC(=S)N/N=C/c1cc(Br)c(O)c(Br)c1	17	35	25	-4	-3	.
Cc1[nH]nc(-c2ccc(OCc3cnn(-c4ccccc4)c3)cc2O)c1Oc1ccc(F)cc1	-9	0	-11	18	2	.
CC(=O)NN1C(=O)c2ccccc2NC1c1ccc([N+](=O)[O-])o1 (stereo not given)	9	13	2	-7	1	.
CCCCNC(=S)N/N=C/c1sccc1C	59*	43	31	-75	3	47*
Cc1ccc2nc(CSc3nc(C)ccc3C#N)[nH]c2c1	61*	35	38	5	-4	48*
O=C1C(=O)N(Cc2cccnc2)C(c2cccc([N+](=O)[O-])c2)/C1=C(/O)c1ccc2c(c1)OCO2 (stereo not given)	-4	8	8	3	2	.
COC(=O)C1=C(C)N(c2ccc(Cl)cc2)/C(=C/c2cccs2)C1=O	47*	37	32	1	2	0
CC(C)(C)c1csc(NC(=O)c2ccncc2)n1	-16	18	1	11	1	.
COc1ccc([C@H]2CC(=O)C=C(/C=C/Cc3ccccc3)C2)cc1	47*	48	38	-18	1	47*
Cc1ccsc1/C=N/Nc1nc2ccccc2s1	40*	39	13	-49	0	44*
COc1ccc(CCC(=O)O)c(C(CC(=O)O)C(=O)O)c1OS(=O)(=O)c1ccc(C)cc1 (stereo not given)	.	.	.	.	-3	.
O=C(Nc1ccc2nc(-c3ccccc3)[nH]c2c1)c1ccco1	50*	44	4	.	4	25
CCN(CC)CCN(C(=O)c1cc2c(ccc3ccccc32)oc1=O)c1nc2cc3c(cc2s1)OCCO3	50*	31	20	-10	0	31
CCCCN1C(=O)/C(=C(/C#N)C(=O)N2CCCC2)c2ccccc21	28	37	26	-33	-2	.
O=C(Nc1cc(Cl)ccc1N1CCOCC1)c1ccc(Br)o1	15	10	18	-39	-2	.
Cc1cccc(NS(=O)(=O)c2cccc(C(=O)N3CCN(C/C=C/c4ccccc4)CC3)c2)c1	-1	1	-6	-1	3	.
SMILES	TIM10 inh	tim23-1 inh	tim10-1 inh	PfHsp90 set2	V-ATPase pH	tim10 confirm
Cc1ccc(C(c2nnnn2C2CCCC2)N2CCN(c3nc4ccccc4s3)CC2)cc1 (stereo not given)	56*	12	38	-12	-2	-1
C(=C\c1ccccc1)/CSc1nnc(-c2ccncc2)n1Cc1ccco1	27	33	13	17	0	.
COc1cccc(-c2cc(C(=O)N3CCN(C(=O)c4ccco4)CC3)on2)c1	47*	9	1	-36	4	9
Fc1ccc(Nc2nc(N/N=C/c3ccco3)nc(N3CCCCC3)n2)cc1	40*	41	13	-6	1	22
Cc1ccc(NC(=O)CN(C)C(=O)COc2ccc(Br)cc2)cc1	.	.	.	.	-3	.
NC(=O)CSc1cn(Cc2ccccc2)c2ccccc12	-9	-10	-4	9	1	.
CCC(C)[C@H](NC(=O)[C@@H]1Cc2c([nH]c3ccccc23)C2c3ccccc3C(=O)N21)C(=O)NCC1CCCO1 (stereo not given in full)	3	6	5	25	1	.
CC(=O)Oc1ccc2c(C)c(CC(=O)N3CCN(C(=O)C4COc5ccccc5O4)CC3)c(=O)oc2c1C (stereo not given)	-8	-34	-31	14	1	.
